CYP2C9 activ: activators of human CYP2C9; P11712; recombinant CYP2C9, luciferin-H conversion, luminescence; hits give high values; factor 1 = untreated enzyme, 0 = blocked; activation factor at 5 µM; hit rate 1.4% among 96,000; AID 1024;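 active = activation factor of 2 or more for CYP2C9 at a 5 µM dose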;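 also: 0 = sulfaphenazole-blocked wells and 1 = vehicle-only wells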
Target sequence (P11712 whole entry, looked up): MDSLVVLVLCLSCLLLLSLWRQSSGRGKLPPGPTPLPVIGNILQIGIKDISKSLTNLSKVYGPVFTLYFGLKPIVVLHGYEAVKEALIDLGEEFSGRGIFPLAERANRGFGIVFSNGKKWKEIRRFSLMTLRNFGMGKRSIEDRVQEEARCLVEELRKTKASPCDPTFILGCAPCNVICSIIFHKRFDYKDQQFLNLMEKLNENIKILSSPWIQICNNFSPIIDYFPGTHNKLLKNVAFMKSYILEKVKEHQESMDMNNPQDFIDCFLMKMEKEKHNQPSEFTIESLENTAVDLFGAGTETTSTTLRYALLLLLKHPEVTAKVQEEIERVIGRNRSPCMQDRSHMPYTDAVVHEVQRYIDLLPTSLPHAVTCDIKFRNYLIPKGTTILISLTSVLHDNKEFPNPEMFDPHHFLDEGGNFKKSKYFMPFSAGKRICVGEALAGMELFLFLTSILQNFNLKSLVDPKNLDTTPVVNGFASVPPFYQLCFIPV
CYP2C19 act: cytochrome P450 2C19 (human) activation; recombinant CYP2C19, luciferin-H EGE luminescence; hits give high values; 0 = fully inhibited enzyme, 1 = untreated enzyme; activation factor at 5 µM; 96,000 tested, under 10 active; AID 1025;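 active = activation factor of at least 2 at 5 µM in the primary screen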;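 also: 0 = wells with 2.5 mM tranylcypromine and 1 = vehicle-only wells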
CYP2C19 inh: inhibitors of human CYP2C19; CYP2C19 Supersomes, luciferin-H EGE luminescence, 30 min; hit rate 21% among 96,000; inhibition, % at 5 µM; P33261;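 active = CYP2C19 inhibition above a set limit at 5 µM in the primary screen, cut at about 50% in these data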;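 also: plate controls were negative control wells for no effect and 2.5 mM tranylcypromine positive control for full effect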
Measles CPE: protection of cells from measles virus. hit rate 1.5% among 140,000. AID 841. Measles virus-infected cells, CPE protection, absorbance. protection (pct of control), % at 4 µM; in the data active = protection mostly above about 24%, no sharp cut-off; inactive = mostly below about 26%
CYP2C9 inh: inhibitors of human CYP2C9. hit rate 20% among 96,000. P11712. CYP2C9 Supersomes, luciferin-H conversion, luminescence. inhibition, % at 5 µM;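 active = blocking of liver enzyme CYP2C9 beyond about 50% at 5 µM, limit read from the data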
* marks the source's active call; other numbers are inactive results; x = no result shown. Shown are actives, neighbours in structure and some others; about 22% of the full set was active somewhere.

SMILES | CYP2C9 activ | CYP2C19 act | CYP2C19 inh | Measles CPE | CYP2C9 inh
COc1cccc(C2=CC(c3cccc(OC)c3OC(F)F)n3nnnc3N2)c1 (configuration not stated) | 1.1 | 0.6 | 42 | 17 | -7
COc1ccc(CN(Cc2ccccn2)C(=O)CN2C(=O)COc3ccccc32)cc1 | 0.6 | 0.5 | 47 | 23 | 42
Cc1cc(C)n(-c2ncnc3sc(C)c(C)c23)n1 | 1.2 | 1 | 3 | 13 | -16
CCN(C(=O)CN1CCN(S(=O)(=O)c2cc(Cl)ccc2Cl)CC1)c1c(N)n(Cc2ccccc2)c(=O)[nH]c1=O | x | x | x | 30* | x
COc1ccc(CC(=O)N2CCCc3ccccc32)cc1 | 0.8 | 0.4 | 55* | 5 | 20
Cn1c(=O)c2c(nc(Oc3ccc4c(c3)OCO4)n2Cc2ccc(F)cc2)n(C)c1=O | 0.9 | 1.1 | -15 | 23 | 6
COC(=O)c1cc(C#N)c(NCc2ccccc2)nc1C | 1 | 0.9 | 11 | 20 | 4
N#CCCCSc1nnc(-c2ccc(Cl)cc2)n1-c1ccccc1 | 0.5 | 0.7 | 34 | 4 | 50*
CC(C)C(=O)Nc1ccc(N2CCN(S(C)(=O)=O)CC2)cc1 | 1.1 | 1.1 | -8 | 3 | -6
c1ccc(CSc2nnc(-c3cccnc3)o2)cc1 | x | x | x | 4 | x
CCOc1cc(CNc2ccc(N3CCCC3)cc2)cc(Cl)c1OC | x | x | x | 4 | x
Cc1ccccc1NS(=O)(=O)c1cc(C(=O)NCCC2=CCCCC2)ccc1C | 0.9 | 1.1 | -8 | 10 | 12
Cc1ccccc1C(=O)N1CCc2cc(-c3nc(NC(=O)Cc4ccc5c(c4)OCO5)sc3C)ccc21 | x | x | x | 62* | x
COc1ccc2c(c1)c1nc3ccccc3nc1n2CCn1c(=O)oc2ccccc21 | 0.8 | 0.7 | 34 | 8 | 23
COc1ccc(-c2ccc(C#N)c(SCC(=O)OCc3ccccc3)n2)cc1OC | 0.1 | 0.8 | 22 | 5 | 92*
COc1cc(CNc2cccc(F)c2)cc(Br)c1O | 0.9 | 0.8 | 16 | 10 | 14
CC(C)(C)C(=O)N=C1SC2CS(=O)(=O)CC2N1c1ccc2c(c1)OCO2 (configuration not stated) | 0.4 | 0.4 | 57* | 15 | 63*
O=C(c1ccc2ccccc2c1)N1CCN(c2ccc(O)cc2)CC1 | 0.8 | 0.4 | 62* | 6 | 18
CCn1c(Sc2nc(C)nc3scc(-c4cccs4)c23)n[nH]c1=O | 0.4 | 0.4 | 57* | 21 | 58*
CCOC(=O)C1=C(C)N=C2SC(C)C(=O)N2C1/C=C/c1ccccc1OC (configuration not stated) | 0.2 | 0.5 | 49 | 2 | 80*
Cc1ccccc1-c1cc(C(=O)Nc2sc(C)c(C)c2C(N)=O)c2ccccc2n1 | 0 | 0.3 | 69* | 8 | 98*
Cc1nnc(Oc2ccccc2)c2ccccc12 | 0.8 | 0.8 | 17 | 4 | 22
CCc1cc([N+](=O)[O-])cc(CC)c1N | 1.3 | 0.4 | 55* | 26 | -28
O=S(=O)([O-])CCC[n+]1c(SCCCS(=O)(=O)O)sc2ccc(Cl)cc21 | x | x | x | 35* | x
CC(C)(C)NC(=O)CN(C(=O)CSc1nnc(COc2ccccc2)o1)c1cccc(F)c1 | 0.6 | 0.9 | 15 | 31* | 45
SMILES | CYP2C9 activ | CYP2C19 act | CYP2C19 inh | Measles CPE | CYP2C9 inh
O=C(NC1CCCCC1)C12CC3CC(CC(Cl)(C3)C1)C2 | x | x | x | 12 | x
Cc1ccc(N(C(=O)c2ccccc2Cl)C2=NC(C)CS2)c(C)c1 (configuration not stated) | x | x | x | 5 | x
COc1ccc(Nc2ncnc3c2oc2ccccc23)cc1 | 0.7 | 0.5 | 55* | 6 | 34
CCOC(=O)C1CCCN(c2nnnn2-c2ccccc2)C1 (configuration not stated) | 0.6 | 0.2 | 81* | 6 | 39
CCN(CC)CCn1c(NCc2ccc(OC)cc2)nc2ccccc21 | 1 | 1.1 | -7 | 6 | -3
COc1ccc(CNC(=O)/C=C/c2cc([N+](=O)[O-])ccc2OC(F)F)cc1 | 1 | 0.9 | 7 | 21 | -2
Cc1sc2nc(CN3CCOCC3)nc(NS(=O)(=O)c3ccc4c(c3)OCCO4)c2c1C | 0.2 | 0.7 | 31 | 10 | 80*
CCNS(=O)(=O)c1ccc2c3c(cccc13)C(=O)N2 | 0.7 | 0.3 | 70* | 3 | 29

Bioassay records: PubChem BioAssay, several laboratories
